Compounds without any hit were thinned out: in the full panel of roughly 83,000, 20% have a hit.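 Negative percent growth values reflect cell death: -40 means 40% of the cells present at the start died, and -100 means all died.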 Values without a mark were called inactive. Calls of active or inactive are those of the source. Rule for the calls: active = growth percent below 10; inactive = the rest.
test system: OVCAR-3 ovarian; experiment: NCI-60 one-dose screen, 48 h (100 = growth as untreated, 0 = no growth, -100 = all killed); conditions: 10 µM

SMILES | growth
O=C(CS(=O)(=O)c1oc(-c2ccc(Cl)cc2)nc1S(=O)(=O)c1ccc(Cl)cc1)N1CCOCC1 | 6.83% (active)
COc1ccc(C(=O)NC(=S)N2CCN(c3ncnc4c3cnn4-c3ccccc3)CC2)cc1 | 83.1%
COc1cccc(COc2ccc(/C=C3\Oc4cc(O)ccc4C3=O)cc2)c1 | 24.9%
O=C(O)CCCCCCCCCCN1C(=O)/C(=C/c2cnc(-c3ccc(Cl)cc3)s2)SC1=S | -15.1% (active)
COc1cccc(C(N)=Nc2ccc(OCCCCCCn3cncn3)cc2)c1 | 16.2%
CN(C)c1cccc2c(S(=O)(=O)Nc3cccc(-c4csc(NC(=O)CCCCCN5CCN(c6cc7c(cc6F)C(=O)N(C6CCC(=O)NC6=O)C7=O)CC5)n4)c3)cccc12 (centres undefined) | 99.8%
Cc1ccc(C(C)C)cc1NC(=O)c1ccccc1O | 29.9%
NC(=Nc1ccc(OCCCCCCCCn2ccnn2)cc1)c1ccccc1 | 25.3%
O=c1[nH][nH]c(Nc2ccccc2)c1N=Nc1ccc(F)cc1 | 103%
CN1C(=O)/C(=C/c2nccs2)SC1=S | 114%
CNC(=O)c1cc(-c2ccc(NC(=O)Nc3ccc(C)cc3)cc2)nc2cccnc12 | 105%
O=c1oc2ccc(-c3ccc(F)cc3F)cc2c(=O)n1-c1ccc(F)c(Cl)c1 | 3.83% (active)
CCN1CCN(c2ccc(NC(=O)Nc3ccc(-c4cc(C(=O)NC(C)C)c5ncccc5n4)cc3)cc2C(F)(F)F)CC1 | -60.1% (active)
COC(=O)C(Cc1ccc(O)c(O)c1)NC(=O)C(CSC/C=C(\C)CCCC(C)CCCC(C)CCCC(C)C)NC(C)=O (centres undefined) | 34.8%
